Among the data in PubChem BioAssay (Tox21) are Potency values, retold here.

Values without a mark were called inactive. Results filed as inconclusive are left out. The source made the active and inactive calls. Unless noted, calls come from the whole dose curve.

Test [1] can be described thus: Nuclear factor erythroid 2-related factor 2/antioxidant responsive element (Nrf2/ARE) small molecule agonists: qHTS cell viability counter screen in human keratinocytes (AID 1919968; active = well fitted curve in the direction sought with a large enough effect in the repeat runs; an effect the other way counts as inactive or inconclusive; note: nearly all actives have a fitted effect of over 55% in size; note: potency is the fitted concentration of half-maximal effect). An outline of the steps: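 CellTiter-Fluor fluorescence, read 1 h after reagent, gave viability in the same wells as the ARE-luciferase assay. KeratinoSens cells (1,500/well) had 23 h compound exposure at 37 C/5% CO2 following 5 h plating.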
For orientation: In qHTS, concentration-response curves come from the screen itself.

A short description of test [2]: Nuclear factor erythroid 2-related factor 2/antioxidant responsive element (Nrf2/ARE) small molecule agonists: luciferase reporter gene qHTS assay in human keratinocytes (AID 1919969). Note: nearly all actives have a fitted effect of over 35% in size. A general note: In a reporter assay the amount or activity of a reporter protein is the signal.
Test [3] addresses Gonadotropin-releasing hormone receptor (Homo sapiens) (UniProt P30968). Kind of test: Human gonadotropin-releasing hormone receptor (GnRHR) small molecule agonists, calcium flux assay in GnRHR-HEK293 cells (AID 1920063). Note: nearly all actives have a fitted effect of over 35% in size. An outline of the steps: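 Agonist mode: compounds at 15 concentrations, in triplicate, went onto calcium dye-loaded GnRHR-HEK293 cells. Intracellular calcium was then followed as 480/540 nm fluorescence at 1 s intervals over 3 min.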
A general note: A change in cytosolic calcium serves as a functional read-out for many receptors and channels.

A short description of test [4]: G protein-coupled receptor (GPCR) small molecule agonists, calcium flux assay: HEK293 wild type cell line counter screen (AID 1920065). The essentials: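 Calcium flux counter screen: compound added in agonist mode at 15 concentrations in triplicate to dye-loaded parental HEK293 cells. Fluorescence (480/540) read kinetically for 3 min; ATP served as positive control.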

The nature of test [5]: p53 small molecule agonists, cell-based qHTS assay with human liver microsomes: qHTS cell viability counter screen (AID 1963579). Note: nearly all actives have a fitted effect of over 45% in size. An outline of the steps:
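Metabolically activated exposure: compounds, human liver microsomes and NADPH (0.5 mg/mL final apiece) were added to p53RE-bla cells seeded 5 h earlier, left 16 h at 37 C, and then assessed for viability by CellTiter-Glo luminescence.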

Test [6] is described as follows: p53 small molecule agonists, cell-based qHTS assay with rat liver microsomes: qHTS cell viability counter screen (AID 1963580). Note: nearly all actives have a fitted effect of over 45% in size. An outline of the steps: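 After the beta-lactamase ratio was read, CellTiter-Glo was added to the same wells and luminescence measured at 30 min; cells had been treated 16 h at 37 C with compounds, rat liver microsomes and NADPH (0.5 mg/mL final each).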

A short description of test [7]: p53 small molecule agonists, cell-based qHTS assay: qHTS cell viability counter screen (AID 1963581). Note: nearly all actives have a fitted effect of over 45% in size. An outline of the steps:
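Counter screen read by CellTiter-Glo luminescence (ATP content, 30 min at room temperature), run in the same wells as the beta-lactamase reporter read. HCT-116 p53RE-bla cells saw compounds for 16 h at 37 C.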

For test [8], the target named is 5-hydroxytryptamine receptor 2A (Homo sapiens) (UniProt P28223). As to the kind of experiment: 5-hydroxytryptamine receptor 2A (HTR2A) small molecule antagonists, cell-based qHTS assay (AID 1963586). Note: nearly all actives have a fitted effect of over 45% in size. Note: potency is the fitted concentration of half-maximal effect. The essentials: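 CHO cells stably expressing human HTR2A were plated for 18 h at 37 C, then loaded with calcium dye for 1 h. Compounds were preincubated 5 min at room temperature before DOI (4 nM solution) was added. Kinetic fluorescence was read for 3 min.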
Sequence of 5-hydroxytryptamine receptor 2A (Homo sapiens) (P28223 whole entry, looked up): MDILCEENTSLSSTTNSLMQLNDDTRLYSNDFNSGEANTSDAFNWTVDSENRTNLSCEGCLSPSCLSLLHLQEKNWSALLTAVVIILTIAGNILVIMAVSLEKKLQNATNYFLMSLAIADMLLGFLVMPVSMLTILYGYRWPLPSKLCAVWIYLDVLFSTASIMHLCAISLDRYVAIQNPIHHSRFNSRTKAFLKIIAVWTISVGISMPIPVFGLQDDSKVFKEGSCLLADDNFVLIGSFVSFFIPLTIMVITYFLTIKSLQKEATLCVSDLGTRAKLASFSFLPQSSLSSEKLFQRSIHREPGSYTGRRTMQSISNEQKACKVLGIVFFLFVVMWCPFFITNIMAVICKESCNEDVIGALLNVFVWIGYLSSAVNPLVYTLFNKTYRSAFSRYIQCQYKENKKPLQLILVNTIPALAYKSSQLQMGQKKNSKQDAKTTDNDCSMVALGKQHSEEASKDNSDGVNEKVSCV

Test [9] shares this target. As to the kind of experiment: 5-hydroxytryptamine receptor 2A (HTR2A) small molecule agonists, cell-based qHTS assay (AID 1963587). Note: nearly all actives have a fitted effect of over 30% in size. Note: potency is the fitted concentration of half-maximal effect. The essentials:
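CHO cells stably expressing human HTR2A, plated 18 h, loaded with calcium dye 1 h at 37 C. Agonist mode: compounds added and intracellular calcium fluorescence recorded kinetically for 2 min at 1 sec intervals.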

Test [10] addresses Muscarinic acetylcholine receptor M1 (Homo sapiens) (UniProt P11229). As to the kind of experiment: Cholinergic receptor muscarinic 1 (CHRM1) small molecule agonists, cell-based qHTS assay (AID 1963589). Note: nearly all actives have a fitted effect of over 35% in size. The essentials:
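Agonist-mode calcium-flux screen: compounds at 15 concentrations, three independent runs, were pin-transferred onto dye-loaded human CHRM1-CHO cells. Fluorescence was then recorded kinetically every second over minutes.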

Test [11] is described as follows: cAMP Responsive Elements (CRE) small molecule agonists, cell-based qHTS assay (AID 1963590). The essentials: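 Agonist mode: compound added to CRE-bla HEK 293T cells (2,000/well, 18 h after plating) for 3 h at 37 C/5% CO2. Reporter activity detected via FRET beta-lactamase substrate, 2 h room-temperature loading.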
Test [12] deals with D(2) dopamine receptor (Homo sapiens) (UniProt P14416). As to the kind of experiment: Dopamine D2 receptor (DRD2) small molecule agonists, cell-based qHTS assay (AID 1963594). Note: nearly all actives have a fitted effect of over 35% in size. An outline of the steps:
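HEK293 cells stably expressing human DRD2, pre-treated with PDE inhibitor Ro20-1724 (0.1 mM final) and compound 10 min at room temperature, then stimulated with NKH477 (200nM […]) for 30 min. cAMP read by HTRF (665/620 nm).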

Test [13] is described as follows: cAMP Responsive Elements (CRE) small molecule antagonists, cell-based qHTS assay (AID 1963591; active = well fitted inhibition curve with a large enough effect in the signal ratio in the repeat runs, not every such curve was filed as active; the % refers to the signal ratio). The essentials: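 Antagonist mode: compounds are added alongside the adenylyl cyclase activator NKH477 (0.25 uM final) to CRE-bla HEK293T cells for 3 h. LiveBLAzer FRET substrate, 2 h at room temperature, reports bla expression.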
For test [14], the target named is Beta-2 adrenergic receptor (Homo sapiens) (UniProt P07550). Kind of test: Adrenergic beta2 receptor (ADRB2) small molecule antagonists, cell-based qHTS assay (AID 1963592). Note: nearly all actives have a fitted effect of over 50% in size. Note: potency is the fitted concentration of half-maximal effect. An outline of the steps: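 Assay format: CHO-ADRB2 cells, 18-20hr seeding at 37C/5% CO2, then compound plus 1nM isoproterenol agonist mix for 0.5hr RT. Homogeneous time-resolved fluorescence cAMP detection after 1hr, expressed as 665/615 nm ratio.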
Sequence of Beta-2 adrenergic receptor (Homo sapiens) (P07550 whole entry, looked up): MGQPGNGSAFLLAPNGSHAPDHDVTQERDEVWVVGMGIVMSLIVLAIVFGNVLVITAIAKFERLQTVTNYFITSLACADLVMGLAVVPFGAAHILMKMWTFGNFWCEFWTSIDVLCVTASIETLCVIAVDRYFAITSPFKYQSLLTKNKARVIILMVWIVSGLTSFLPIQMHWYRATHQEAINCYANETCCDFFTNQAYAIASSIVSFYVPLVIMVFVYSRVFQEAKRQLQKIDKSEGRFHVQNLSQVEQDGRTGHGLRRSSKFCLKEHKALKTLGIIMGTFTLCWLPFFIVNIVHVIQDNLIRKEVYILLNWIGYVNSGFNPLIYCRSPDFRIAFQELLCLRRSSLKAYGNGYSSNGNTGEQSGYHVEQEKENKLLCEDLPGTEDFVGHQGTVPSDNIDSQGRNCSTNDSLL

Test [15] has as its target D(2) dopamine receptor (Homo sapiens) (UniProt P14416). Kind of test: Dopamine D2 receptor (DRD2) small molecule antagonists, cell-based qHTS assay (AID 1963595; active = well fitted inhibition curve with a large enough effect in the signal ratio in the repeat runs, with a control signal flat; the % refers to the signal ratio; note: potency is the fitted concentration of half-maximal effect). The essentials:
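DRD2-HEK293; 0.1 mM Ro20-1724; cpd 10 min RT; NKH477 200 nM + quinpirole 12 nM, 30 min RT; HTRF cAMP (cAMP-d2/anti-cAMP cryptate), 665/620 nm ratio after 1 h.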

For test [16], the target named is Muscarinic acetylcholine receptor M1 (Homo sapiens) (UniProt P11229). As to the kind of experiment: Cholinergic receptor muscarinic 1 (CHRM1) small molecule antagonists, cell-based qHTS assay (AID 1963588). Note: nearly all actives have a fitted effect of over 40% in size. Note: potency is the fitted concentration of half-maximal effect. An outline of the steps: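 Compounds were tested at 15 concentrations in three independent runs. Dye-loaded CHRM1-CHO cells were exposed 5 min at room temperature before stimulation by acetylcholine added at 50nM. Intracellular calcium was read kinetically on FDSS for 3 min.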
Sequence of Muscarinic acetylcholine receptor M1 (Homo sapiens) (P11229 whole entry, looked up): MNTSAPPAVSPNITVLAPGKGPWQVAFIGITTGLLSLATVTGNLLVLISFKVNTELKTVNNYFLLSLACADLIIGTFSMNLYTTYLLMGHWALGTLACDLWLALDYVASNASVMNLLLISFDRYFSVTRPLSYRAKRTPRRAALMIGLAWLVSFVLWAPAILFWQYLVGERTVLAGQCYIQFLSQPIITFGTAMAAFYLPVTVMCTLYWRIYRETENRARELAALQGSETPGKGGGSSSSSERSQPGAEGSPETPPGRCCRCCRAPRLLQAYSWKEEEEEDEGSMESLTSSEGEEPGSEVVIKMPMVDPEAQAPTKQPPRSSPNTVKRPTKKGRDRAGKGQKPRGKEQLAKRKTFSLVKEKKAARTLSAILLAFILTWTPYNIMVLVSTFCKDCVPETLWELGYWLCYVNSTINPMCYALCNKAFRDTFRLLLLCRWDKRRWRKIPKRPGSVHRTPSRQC

Test [17] concerns the target KiSS-1 receptor (Homo sapiens) (UniProt Q969F8). Kind of test: Human kisspeptin (KISS1R) small molecule agonists, calcium flux assay in KISS1R-HEK293 cells (AID 1920064; active = well fitted curve in the direction sought with a large enough effect in the repeat runs; an effect the other way counts as inactive or inconclusive). An outline of the steps:
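Agonist mode: intracellular calcium rise tracked at 1 s intervals over 3 min (480/540 nm) immediately after compound addition to dye-loaded KISS1R-HEK293 stable cells. Each compound tested at 15 concentrations in triplicate.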

A short description of test [18]: p53 small molecule agonists, cell-based qHTS assay with rat liver microsomes (AID 1963578). An outline of the steps: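 Agonist mode in p53RE-bla reporter cells, with compounds co-incubated 16 h at 37 C alongside 0.5 mg/mL rat liver microsomes and 0.5 mg/mL NADPH (final), followed by a 2 h LiveBLAzer detection step.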
The nature of test [19]: p53 small molecule agonists, cell-based qHTS assay (AID 1963582; active = well fitted activation curve with a large enough effect in the signal ratio in the repeat runs, not every such curve was filed as active; the % refers to the signal ratio). The essentials: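 Read-out is beta-lactamase FRET fluorescence after 2 h at room temperature with LiveBLAzer B/G substrate. p53 response element-bla cells were treated 16 h at 37 C with compounds in DMSO, added 5 h after seeding.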

Sequence of D(2) dopamine receptor (Homo sapiens) (P14416 whole entry, looked up): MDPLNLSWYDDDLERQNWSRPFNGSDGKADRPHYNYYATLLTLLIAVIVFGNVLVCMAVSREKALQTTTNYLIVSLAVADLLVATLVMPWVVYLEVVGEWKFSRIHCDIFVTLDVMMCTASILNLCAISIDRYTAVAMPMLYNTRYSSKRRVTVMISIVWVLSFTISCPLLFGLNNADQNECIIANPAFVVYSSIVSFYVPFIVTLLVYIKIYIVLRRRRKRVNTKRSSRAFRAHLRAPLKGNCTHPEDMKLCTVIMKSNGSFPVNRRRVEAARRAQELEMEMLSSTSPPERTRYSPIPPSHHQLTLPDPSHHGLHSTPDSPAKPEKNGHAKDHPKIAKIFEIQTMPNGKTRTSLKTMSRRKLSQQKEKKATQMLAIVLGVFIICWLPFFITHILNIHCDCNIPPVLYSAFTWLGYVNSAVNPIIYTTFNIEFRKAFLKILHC
Sequence of Gonadotropin-releasing hormone receptor (Homo sapiens) (P30968 whole entry, looked up): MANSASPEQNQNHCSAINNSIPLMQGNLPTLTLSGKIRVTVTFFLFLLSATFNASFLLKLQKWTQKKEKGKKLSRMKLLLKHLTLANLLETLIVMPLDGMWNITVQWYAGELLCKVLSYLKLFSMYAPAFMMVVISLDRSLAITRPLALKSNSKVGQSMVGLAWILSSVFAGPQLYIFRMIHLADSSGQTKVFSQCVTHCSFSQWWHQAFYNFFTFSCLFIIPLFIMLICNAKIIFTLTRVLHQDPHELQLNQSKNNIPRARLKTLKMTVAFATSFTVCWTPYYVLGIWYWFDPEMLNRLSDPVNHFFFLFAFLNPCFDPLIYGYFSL
Sequence of KiSS-1 receptor (Homo sapiens) (Q969F8 whole entry, looked up): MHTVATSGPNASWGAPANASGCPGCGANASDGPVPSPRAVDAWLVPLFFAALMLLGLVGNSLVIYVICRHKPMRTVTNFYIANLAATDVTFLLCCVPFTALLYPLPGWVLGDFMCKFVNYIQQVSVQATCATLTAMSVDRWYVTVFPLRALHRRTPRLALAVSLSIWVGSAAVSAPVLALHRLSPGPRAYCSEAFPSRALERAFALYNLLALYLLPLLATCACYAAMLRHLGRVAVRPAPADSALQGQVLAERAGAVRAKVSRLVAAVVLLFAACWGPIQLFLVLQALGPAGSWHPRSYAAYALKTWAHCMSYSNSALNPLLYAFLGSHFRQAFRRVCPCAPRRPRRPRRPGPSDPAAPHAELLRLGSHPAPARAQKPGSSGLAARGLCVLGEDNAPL

For the molecule `CC[N+](CC)(CC(=O)Nc1c(C)cccc1C)Cc1ccccc1` (tested in a mixture with another compound), the Potency entry in test [1], in test [2], in test [3], in test [4], in [5] and in test [6] was “inactive” in each case. The Potency result in [7], in [8], in test [9], in test [10], in [11] and in test [12] was “inactive” throughout.

`CCC(C)(CCC(C)C)C(=O)[O-].CCC(C)(CCC(C)C)C(=O)[O-].[Zn+2]` (centres undefined): the Potency result in [1], in test [2], in test [3], in [4], in [5] and in test [6] was “inactive” throughout. The Potency entry in [7], in test [8], in test [9], in test [10], in test [11] and in test [13] was “inactive” each time. Moreover, the Potency entry in test [14], in test [12] and in test [15] was “inactive” in each case.

With `COC(C)=O`, the Potency result in test [1], in [2], in test [3], in [4], in [5] and in [6] was “inactive” each time. The Potency result in test [7], in [9], in [16], in test [10], in test [11] and in [13] was “inactive” throughout. The Potency entry in test [14], in test [12] and in test [15] was “inactive” throughout.

On to `CCCCOC(=O)CCC(C)=O`, for which the Potency entry in test [1], in [2], in test [3], in test [4], in [6] and in [7] was “inactive” in each case. Also, the Potency entry in [8], in test [9], in test [10], in test [11], in [13] and in test [12] was “inactive” throughout. For the same molecule, the Potency result in test [15] is “inactive”.

Take `Cc1[nH]cnc1C[C@H]1CCc2c(C)c3ccccc3n2C1=O`: the Potency result in test [1], in test [2], in test [17], in [4], in test [18] and in [5] was “inactive” throughout. The Potency entry in test [6], in [7], in [19], in test [10], in test [11] and in [12] was “inactive” each time. Further, the Potency in [8] was 1.46 µM (active); in [9], 42.6 µM (active); in test [16] it was 25.9 µM (active); in test [14], 23.7 µM (active); in test [15], 53.1 µM (active).

In the case of `CC(NCCC(c1ccccc1)c1ccccc1)c1ccccc1` (centres undefined), the Potency in [1] was 26.6 µM (active); in [9], 23.9 µM (active). Also, the Potency entry in test [2], in test [17], in [4], in [18], in test [5] and in [6] was “inactive” throughout. Also, the Potency result in test [7], in test [19], in test [8], in [16], in test [10] and in test [12] was “inactive” in each case.

On to `CC(C)(COC(=O)c1ccccc1)COC(=O)c1ccccc1`, for which the Potency result in test [1], in test [2], in test [3], in test [5], in [6] and in test [7] was “inactive” each time. Moreover, the Potency result in test [9], in test [10], in test [11], in test [13], in [14] and in [12] was “inactive” throughout. Moreover, the Potency entry in test [15] was “inactive”.
